The values that follow come from PubChem BioAssay.

The source made the active and inactive calls.

Experiment [1] concerns Human papillomavirus type 1a protein E7 (residues 44-93). As to the kind of experiment: small molecules binding HPV E7 44-93 – biochemical, small-molecule microarray, residues 44-93, 635 nm fluorescence, primary screen (AID 1108).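 Also: E7 fragment applied at 1 µg/mL in TBST for 1 h at 4 C; score combines spot fluorescence with its signal to noise ratio.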 The following applies: fluorescence 635 nm, higher = more signal.
A short description of experiment [2]: hepatitis C replication reporter changes, two-sided – Huh7 cells, luciferase reporter, HCV replication inhibitor project, primary screen (AID 1109).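 Also: huh7 hepatoma cells harbouring a luciferase neomycin HCV replicon reporter; luciferase luminescence as measure of HCV replicon replication; test concentration not given here.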 The conditions noted are these: Huh7 HCV replicon luciferase reporter, 48 h; higher = more signal. For orientation: Reporter assays use an easily measured gene product as a stand-in for the process of interest.
Experiment [3] has as its target Left-right determination factor 2 (Homo sapiens) (UniProt O00292). Nature of the experiment: small molecules binding LEFTY2 protein – biochemical, small-molecule microarray, 635 nm fluorescence scan, primary screen (AID 1110). The conditions noted are these: higher = more signal.
The target of experiment [4] is Calmodulin-1 (Homo sapiens) (UniProt P0DP23). Nature of the experiment: small molecules binding calmodulin-1 with EGTA – biochemical, small-molecule microarray, Cy5-labelled CALM1, profiling panel (AID 1111).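 Also: labelled calmodulin applied in Tris saline Tween buffer holding calcium plus EGTA and DTT.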 The following applies: Cy5-CALM1 binding fluorescence, higher = more signal.
For experiment [5] the target is unchanged. As to the kind of experiment: small molecules binding Ca-loaded calmodulin-1 – biochemical, small-molecule microarray, Cy5-labelled CALM1, plus calcium, artefact control for SMM control-protein annotation, profiling panel (AID 1112).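 Also: score merges spot fluorescence with signal to noise from triplicate slides.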 The following applies: Cy5-CALM1 binding fluorescence, higher = more signal.
Experiment [6] can be described thus: probe aWnt5a binding to arrayed compounds – biochemical, biotinylated probe, 635/667 nm fluorescence, primary screen (AID 1113).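 Also: score merges 667 nm fluorescence intensity with signal-to-noise per printed feature.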 The following applies: small-molecule microarray, higher = more signal.
The nature of experiment [7]: probe aShh binding to arrayed compounds – biochemical, biotinylated probe, 635/667 nm fluorescence, primary screen (AID 1114).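 Also: probe is biotin-labelled aShh protein from a stem cell growth factor screen; measures binding of labelled protein to compounds printed on the slide; score merges feature fluorescence at 667 nm with signal-to-noise.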 The conditions noted are these: small-molecule microarray, higher = more signal.
Experiment [8] is described as follows: probe aNog binding to arrayed compounds – biochemical, biotinylated probe, 635/667 nm fluorescence, primary screen (AID 1115).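 Also: probe is biotinylated aNog protein used at 0.15 µg/mL for 1 h at 4 C; z-score combines 667 nm fluorescence of each spot with its signal to noise.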 The conditions noted are these: small-molecule microarray, higher = more signal.
Experiment [9] deals with Torsin-1A-interacting protein 1 (Homo sapiens) (UniProt Q5JTV8). Nature of the experiment: compound microarray binding of lysate hLAP1 – cell lysate, small-molecule microarray, COS7 lysate, 635/667 nm fluorescence, primary screen (AID 1116). The conditions noted are these: 635 nm fluorescence, higher = more signal.
Torsin-1A-interacting protein 1 (Homo sapiens), sequence (Q5JTV8 whole entry, looked up): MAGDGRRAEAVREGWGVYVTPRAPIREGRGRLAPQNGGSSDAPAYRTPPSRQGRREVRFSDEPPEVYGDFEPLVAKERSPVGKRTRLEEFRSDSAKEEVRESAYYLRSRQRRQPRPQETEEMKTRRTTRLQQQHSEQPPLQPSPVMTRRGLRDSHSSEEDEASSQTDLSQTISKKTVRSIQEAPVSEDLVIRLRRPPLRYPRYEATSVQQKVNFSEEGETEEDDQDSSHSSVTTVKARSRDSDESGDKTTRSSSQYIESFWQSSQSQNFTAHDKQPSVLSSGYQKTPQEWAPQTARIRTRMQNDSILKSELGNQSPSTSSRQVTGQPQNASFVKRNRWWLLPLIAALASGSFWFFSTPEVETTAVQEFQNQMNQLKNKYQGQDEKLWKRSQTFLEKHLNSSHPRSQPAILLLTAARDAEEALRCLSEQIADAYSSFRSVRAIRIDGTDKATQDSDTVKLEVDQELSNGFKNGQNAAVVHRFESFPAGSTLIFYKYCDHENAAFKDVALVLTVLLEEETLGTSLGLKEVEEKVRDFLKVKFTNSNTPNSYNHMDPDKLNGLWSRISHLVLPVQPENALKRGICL
The target in experiment [10] is Alpha-bungarotoxin (Bungarus multicinctus) (UniProt P60615). Nature of the experiment: compounds binding labelled alpha-BTX control protein – biochemical, small-molecule microarray, Alexa647 label, 635/667 nm fluorescence, artefact control for SMM control protein annotation, profiling panel (AID 1117). The conditions noted are these: alpha-BTX-A647 binding fluorescence, higher = more signal.
Alpha-bungarotoxin (Bungarus multicinctus), sequence (P60615 whole entry, looked up): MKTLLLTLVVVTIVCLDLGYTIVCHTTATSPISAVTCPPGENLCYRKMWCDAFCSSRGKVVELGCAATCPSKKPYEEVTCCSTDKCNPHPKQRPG

In another experiment the target is Albumin (Bos taurus) (UniProt P02769). As to the kind of experiment: compounds binding labelled BSA control protein – biochemical, small-molecule microarray, Alexa647 label, 635/667 nm fluorescence, artefact control for SMM control protein annotation, profiling panel (AID 1118).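 Also: score merges 667 nm emission intensity and signal-to-noise per printed compound spot.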 The following applies: BSA-A647 binding, fluorescence 635 nm, higher = more signal.
Albumin (Bos taurus), sequence (P02769 whole entry, looked up): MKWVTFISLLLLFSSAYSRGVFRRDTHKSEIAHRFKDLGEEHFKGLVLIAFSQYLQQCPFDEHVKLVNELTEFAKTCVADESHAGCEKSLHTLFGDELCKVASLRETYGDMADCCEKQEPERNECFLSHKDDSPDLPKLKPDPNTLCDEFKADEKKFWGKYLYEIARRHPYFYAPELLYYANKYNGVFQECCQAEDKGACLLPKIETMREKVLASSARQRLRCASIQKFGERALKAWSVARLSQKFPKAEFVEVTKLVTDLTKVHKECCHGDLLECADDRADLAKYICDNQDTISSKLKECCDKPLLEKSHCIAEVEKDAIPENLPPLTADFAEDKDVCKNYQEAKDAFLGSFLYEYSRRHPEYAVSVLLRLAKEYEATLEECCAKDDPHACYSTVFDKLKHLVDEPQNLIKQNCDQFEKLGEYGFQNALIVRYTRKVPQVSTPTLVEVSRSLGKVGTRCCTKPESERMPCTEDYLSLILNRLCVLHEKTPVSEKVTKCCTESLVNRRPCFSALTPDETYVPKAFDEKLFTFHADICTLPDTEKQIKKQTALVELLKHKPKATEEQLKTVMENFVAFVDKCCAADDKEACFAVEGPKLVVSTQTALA
A short description of experiment [11]: probe aXIP binding to arrayed compounds – biochemical, NeuroSMM set, 635/667 nm fluorescence, primary screen (AID 1119).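 Also: probe is the protein aXip251-270 applied at 1 µg/mL to compound-printed slides; binding of probe to printed compounds measured as 667 nm fluorescence plus signal to noise.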 The following applies: small-molecule microarray, higher = more signal, called active from +8 up or from −8 down.
A short description of experiment [12]: probe aNOTCH3 binding on compound microarray – biochemical, small-molecule microarray, 635/667 nm fluorescence, primary screen (AID 1120).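 Also: probe is a biotin-tagged antibody raised against NOTCH3 rather than NOTCH3 protein; score merges spot fluorescence near 667 nm with spot signal to noise.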 The conditions noted are these: higher = more signal.
Experiment [13] is described as follows: probe aNOTCH2 binding on compound microarray – biochemical, small-molecule microarray, 635/667 nm fluorescence, primary screen (AID 1121).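 Also: score merges feature fluorescence read at 667 nm with its signal to noise.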 The following applies: higher = more signal.
The target in experiment [14] is Carbonic anhydrase 2 (Homo sapiens) (UniProt P00918). Nature of the experiment: compounds binding carbonic anhydrase 2 – biochemical, small-molecule microarray, Alexa647-labelled CAII, profiling panel (AID 1122). The conditions noted are these: CAII-A647 binding fluorescence, higher = more signal.
The nature of experiment [15]: COS7 lysate on small-molecule microarray, probe aHis, 635 nm (AID 1123).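 Also: z-score combines 667nm fluorescence intensity with signal-to-noise per printed compound spot.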 The conditions noted are these: COS7 cell lysate, fluorescence, higher = more signal.
A short description of experiment [16]: probe aLAP1 signal on lysate-treated microarray – cell lysate, small-molecule microarray, COS7 lysate, primary screen (AID 1124).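 Also: lysate comes from COS7 cells expressing LAP1 and is applied at 0.3 µg/mL; score merges spot fluorescence near 667 nm with signal-to-noise over triplicate slides.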 The conditions noted are these: probe aLAP1, fluorescence, higher = more signal.
For another experiment, the system named is Sam68 (KHDRBS1). Nature of the experiment: compounds binding KHDRBS1 protein – biochemical, small-molecule microarray, 635 nm fluorescence, primary screen (AID 1125).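 Also: score merges 667 nm channel intensity with signal to noise over triplicate slides.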 The conditions noted are these: higher = more signal.
Experiment [17] relates to Chordin-like protein 2 (CHRDL2). As to the kind of experiment: compounds binding chordin-like 2 – biochemical, small-molecule microarray, 635 nm fluorescence, primary screen (AID 1126).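 Also: printed compound slides probed with Chrdl2 protein at 4 µg/mL for 1 h at 4 C; score merges 667 nm emission intensity with signal to noise over three replicate slides.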 The conditions noted are these: fluorescence 635 nm, higher = more signal.
The target of experiment [18] is Concanavalin-A (Canavalia ensiformis) (UniProt P02866). Nature of the experiment: compounds binding concanavalin A lectin – biochemical, small-molecule microarray, Alexa647 label, 635 nm, artefact control for SMM control protein annotation, primary screen (AID 1127).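 Also: z combines 667 nm emission intensity with signal-to-noise across three replicate slides.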 The following applies: ConA-A647 binding fluorescence, higher = more signal.
Concanavalin-A (Canavalia ensiformis), sequence (P02866 whole entry, looked up): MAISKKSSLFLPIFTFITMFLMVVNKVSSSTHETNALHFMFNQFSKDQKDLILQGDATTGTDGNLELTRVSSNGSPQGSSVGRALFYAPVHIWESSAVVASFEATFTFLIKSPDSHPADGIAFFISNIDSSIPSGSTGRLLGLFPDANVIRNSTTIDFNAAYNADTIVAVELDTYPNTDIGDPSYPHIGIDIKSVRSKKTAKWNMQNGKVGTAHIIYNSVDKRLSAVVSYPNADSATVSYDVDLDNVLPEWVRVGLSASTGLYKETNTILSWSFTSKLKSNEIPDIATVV

Left-right determination factor 2 (Homo sapiens), sequence (O00292 whole entry, looked up): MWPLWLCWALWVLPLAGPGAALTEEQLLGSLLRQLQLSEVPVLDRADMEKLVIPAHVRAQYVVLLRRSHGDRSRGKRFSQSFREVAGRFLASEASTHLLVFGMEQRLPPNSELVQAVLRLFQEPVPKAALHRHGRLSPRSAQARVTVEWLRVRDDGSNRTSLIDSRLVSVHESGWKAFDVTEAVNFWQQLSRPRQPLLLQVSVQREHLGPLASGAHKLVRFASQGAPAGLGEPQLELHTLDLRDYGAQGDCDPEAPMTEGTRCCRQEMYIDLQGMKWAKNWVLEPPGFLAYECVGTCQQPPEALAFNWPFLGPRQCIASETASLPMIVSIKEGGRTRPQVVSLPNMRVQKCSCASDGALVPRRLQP

For the compound `CC1(C)O[C@H]2OC([C@H](O)CON3C(=O)c4ccccc4C3=O)[C@H](O)[C@H]2O1` (stereo not given in full), the composite z-score in [1] is -0.0928; in [3] it was 0.244; in experiment [4], -0.494; in experiment [5], -0.539; in [6], -0.109; in experiment [7] it was -0.27. Also, the composite z-score is -0.218 in experiment [8]; -0.1 in experiment [9]; -0.0472 in experiment [10]; 0.107 with Albumin (Bos taurus); -0.135 in [12]; 0.117 in [13]. The composite z-score was 0.341 in experiment [14]; -0.378 in [15]; -0.0948 in [16]; 0.29 with Sam68 (KHDRBS1); 0.0988 in [17]; -0.371 in [18]. The same compound came in with a z-score in experiment [2] of -0.585. Also, the composite Z-score in experiment [11] is -0.282 (inactive).

With `CO[C@@H]1C=CCC(=O)N[C@@H](C)C(=O)OC[C@@H](OC)[C@H](C)C=CCC(=O)OC[C@H]1C`, the composite z-score in experiment [1] was -0.669; in experiment [3] it was 1.48; in experiment [4] it was -1.14; in experiment [5], -1.96; in experiment [6] it was -0.152; in experiment [7] it was -0.0035. For the same compound, the composite z-score is 0.109 in [8]; 0.037 in experiment [9]; 0.373 in experiment [10]; -1.01 with Albumin (Bos taurus); -0.0967 in experiment [12]; -0.123 in experiment [13]. In addition, the composite z-score in experiment [14] was -0.689; in experiment [15], -1.2; in experiment [16], 0.0645; with Sam68 (KHDRBS1), 0.451; in experiment [17] it was 1.49; in experiment [18], -1.09. In experiment [2], this compound showed a z-score of 0.388. Moreover, in experiment [11], the composite Z-score was 0.914 (inactive).

Regarding `CC(C)=NOC(C)CN1CCCCc2nc(C)c(C)cc21` (stereo not given), the composite z-score was 0.103 in experiment [1]; 0.576 in [3]; -0.254 in experiment [4]; -0.66 in [5]; -0.113 in experiment [6]; -0.0769 in [7]. The composite z-score is -0.198 in experiment [8]; 0.605 in experiment [9]; -0.265 in experiment [10]; 0.673 in the experiment with Albumin (Bos taurus); 0.169 in experiment [12]; -0.0859 in experiment [13]. Further, the composite z-score in experiment [14] was 0.418; in [15], 0.951; in experiment [16], 0.045; with Sam68 (KHDRBS1) it was 0.313; in experiment [17], 0.732; in experiment [18] it was 0.109. Also, in experiment [2], the z-score was -0.594. In experiment [11], the composite Z-score was 0.761 (inactive).

Consider `CO[C@@H](C1CCCCC1)[C@@H](C)[C@H](OCc1cccc(Br)c1)[C@@H](C)CO`, for which the composite z-score in [1] is -0.18; in [3] it was 0.481; in experiment [4] it was -0.434; in [5], 0.318; in [6], -0.139; in experiment [7], -0.0709. In addition, the composite z-score in [8] is 0.0649; in [9], 0.0682; in experiment [10] it was -0.378; in the experiment with Albumin (Bos taurus), -0.0658; in experiment [12] it was -0.207; in experiment [13], -0.209. The composite z-score in experiment [14] is -0.17; in experiment [15], -0.111; in experiment [16], -0.0972; with Sam68 (KHDRBS1) it was -0.0221; in experiment [17] it was 0.908; in experiment [18] it was -0.153. In experiment [2], this compound registered a z-score of -1.88. The composite Z-score in [11] was -0.188 (inactive).

On to `Cc1cc2c(nc1C)CCCCN2CC(O)CN1CCCc2nc(-c3ccc(Br)cc3)ccc21` (stereo not given), for which the composite z-score in experiment [1] was 0.599; in [3], 0.615; in [4], 0.114; in experiment [5] it was -0.823; in experiment [6], 0.093; in experiment [7] it was 0.304. Moreover, the composite z-score in experiment [8] stood at 0.17; in experiment [9] it was 0.404; in [10], 0.888; in the experiment with Albumin (Bos taurus) it was 0.466; in [12], 0.298; in experiment [13], 0.0067. Moreover, the composite z-score came to 0.493 in experiment [14]; 0.417 in experiment [15]; 0.293 in [16]; 0.754 with Sam68 (KHDRBS1); 0.613 in [17]; 0.783 in experiment [18]. In [2], this compound displayed a z-score of -0.116. Further, the composite Z-score in experiment [11] is -0.211 (inactive).
